Out of some 3,000 compounds screened, about 1,800 (60%) were called active.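 How the source made its calls: active means activation at or above a set limit, or at least 3 SD above the negative control mean; inactive means the rest.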 The set was probably picked from earlier hits. These entries were drawn from the full list.

In PubChem BioAssay AID1259319 (Sanford-Burnham Center for Chemical Genomics, 2017) one finds activation data, which are given here for 91 compounds.

In this test the target is Nuclear receptor subfamily 1 group D member 1 (Homo sapiens) (UniProt P20393). Kind of test: modulators of Rev-erb alpha DNA binding, confirmation, biochemical, FITC-DNA, fluorescence polarization, single point (AID 1259319).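 Further: 0% = 35 nM protein with DMSO and 100% = 750 nM protein high control.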 The conditions noted are these: 90 min, at 25 µM, stronger effect = higher value.
Sequence of Nuclear receptor subfamily 1 group D member 1 (Homo sapiens) (P20393 whole entry, looked up): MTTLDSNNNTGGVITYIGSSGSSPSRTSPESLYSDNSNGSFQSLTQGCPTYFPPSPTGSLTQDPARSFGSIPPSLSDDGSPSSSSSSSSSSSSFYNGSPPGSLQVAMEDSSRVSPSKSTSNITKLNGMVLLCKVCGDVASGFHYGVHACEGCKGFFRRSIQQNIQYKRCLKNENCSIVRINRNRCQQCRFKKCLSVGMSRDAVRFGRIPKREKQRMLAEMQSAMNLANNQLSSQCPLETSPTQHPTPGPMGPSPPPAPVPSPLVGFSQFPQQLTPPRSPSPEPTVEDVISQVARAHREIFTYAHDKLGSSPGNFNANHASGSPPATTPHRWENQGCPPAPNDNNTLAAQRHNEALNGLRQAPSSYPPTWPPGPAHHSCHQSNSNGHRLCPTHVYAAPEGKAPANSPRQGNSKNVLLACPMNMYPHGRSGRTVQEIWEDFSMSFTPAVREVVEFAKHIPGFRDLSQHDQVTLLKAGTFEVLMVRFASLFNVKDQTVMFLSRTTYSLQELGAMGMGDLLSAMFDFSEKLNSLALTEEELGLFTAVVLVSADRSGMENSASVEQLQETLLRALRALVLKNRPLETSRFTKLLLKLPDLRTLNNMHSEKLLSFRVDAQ
For `Cc1cc(Br)ccc1NC(=O)c1sc2ncn(CC(=O)N3CCN(c4ccccn4)CC3)c(=O)c2c1C`, the activation is 37.6% (active).

With `CCOc1cc(-c2cc(-c3ccc(OC)cc3)nc(N)c2C#N)ccc1O`, the activation is 13.9% (inactive). For `CC1(C)Cc2nc3sc4c(SCC(=O)NC(c5ccccc5)c5ccccc5)ncnc4c3cc2CO1` the value was 138% (active); for `COc1ccc(C(=O)Nc2cccc(NC(=O)c3ccc(OC)cc3OC)n2)c(OC)c1`, 4.36% (inactive). For `CCOC(=O)c1c(NC(=O)CN2C(=O)NC3(CCC(C)CC3)C2=O)sc(C)c1CC` (stereo unspecified) the value was 11% (inactive); for `Cc1ccc(-c2nc3c(C)cc(Br)cn3c2Cc2ccccc2)cc1`, 14.9% (active); for `Cn1c(=NC(=O)c2ccc3c(c2)OCCO3)sc2cc(S(C)(=O)=O)ccc21`, 12.7% (inactive). For `CCOc1ccc2nc(Cl)c(C3CC(c4ccccc4)=NN3C(=O)c3cccs3)cc2c1` (stereo unspecified) the value was -0.503% (inactive); for `Cc1c(-c2ccccc2)nc(N)c(C#N)c1-c1cccs1`, 16.4% (inactive). On to `CCCCCn1nnnc1C1c2ccccc2C(=O)N1Cc1ccco1` (stereo unspecified), for which the activation is -8.88% (inactive). Next, `Cc1cc(C)c2c(-c3ccc(F)cc3)c(C#N)c(=O)n(C)c2n1`: 24.5% (active); `COc1ccc(/C=C2\SC(=S)N(CCCC(=O)NC3CCCC3)C2=O)cc1OC`: 31.3% (active). Regarding `Cc1ccc(S(=O)(=O)c2nnn3c2nc(N2CCN(c4ccccn4)CC2)c2ccccc23)cc1`, the activation was 65.4% (active).

With `Cc1nn(C)cc1N1C(=O)c2cccc3c(N)ccc(c23)C1=O`, the activation was 181% (active). For the compound `CC1(C)CC2CC(C)(CN2c2ncnc3ccc(Br)cc23)C1` (stereo unspecified), the activation was 14% (inactive). Next, `O=C1CCCC2=C1C(c1ccccc1)n1c(s/c(=C/c3cccc(F)c3)c1=O)=N2` (stereo unspecified): 30% (active); `CCOc1cccc(NC(=O)Cn2nc(-c3ccc4c(c3)OCCO4)ccc2=O)c1`: 15.3% (inactive). For `Cc1cc(=O)oc(C)c1C(=O)N1CCCCC1` the value was -0.804% (inactive); for `O=C(Nc1nnc(-c2ccccc2F)s1)c1ccccc1F`, 25.2% (active). Next, `O=S(=O)(c1ccc(Br)cc1)c1nc(-c2ccccc2)oc1NCc1cccnc1`: 5.25% (inactive). With `CCOC(=O)c1sc(=NC(=O)c2ccc(Br)cc2)n(C)c1C`, the activation was 26.1% (active). Next, `CC(C)OCCCNC(=O)CN1C(=O)/C(=C/c2ccccc2F)Oc2ccccc21`: -0.363% (inactive). Next, `Cc1cc(C)c2nc(SCC(=O)N(C)C3CCS(=O)(=O)C3)cc(C)c2c1` (stereo unspecified): 34.9% (active). Consider `Cc1nonc1NC(=O)CSc1nc2ccccc2cc1C#N`, for which the activation is 39.8% (active). Next, `COc1ccc(-c2nnc(SCC(=O)c3ccc4c(c3)OCCO4)o2)cc1`: 28.7% (active); `CCN(CC)c1ccc2cc(C(N)=O)/c(=N\NC(=O)c3ccncc3)oc2c1`: 25.4% (active). As for `COc1ccc2sc(-c3ccc(S(C)(=O)=O)cc3)c(-c3ccc(C(N)=O)cc3)c2c1`, the activation was 5.94% (inactive).

As for `COc1ccc(C)cc1Nc1nc(C)nc2c1oc1ccccc12`, the activation is 28.2% (active). On to `Cc1nc2nc(SCC(=O)Nc3cccc(F)c3)[nH]c2cc1Br`, for which the activation was 20% (active). `CCOc1cccc(C(=O)Nc2nnc(-c3cccs3)s2)c1`: the activation is -1.11% (inactive). For `COC(=O)c1cccc(Cn2ccc3ccc(-c4ccc5ccn(C(=O)c6ccccc6C)c5c4)cc32)c1` the value was 89.9% (active); for `CN1/C(=C\C=C2\N=C(c3ccc(F)cc3)OC2=O)C(C)(C)c2ccccc21`, 5.84% (inactive); for `C=CCNC(=O)CC12CC3CC(C1)CC(CC(=O)NCC=C)(C3)C2`, -0.299% (inactive). Next, `Cc1cc(C)c(/C=C2\C(=O)Nc3ccccc32)[nH]1`: 32.5% (active); `CCOC(=O)c1sc(NC(=O)CCN2CCOCC2)c(C(=O)OCC)c1C`: 5.98% (inactive); `Cc1nc2nc(SCC(=O)c3ccccc3)[nH]c2cc1Br`: 45% (active).

Turning to `CCCNC(=O)Nc1ccc2c(c1)C(=O)N(C)[C@H]1CC[C@H](CC(=O)NCC3CCCCC3)O[C@@H]1CO2`, the activation was 63.1% (active). Take `COc1ccc(CC(=O)Nc2ccc(-c3nnc(-c4ccc(C)cc4)o3)cc2)cc1`: the activation was -0.593% (inactive).

Take `COCCCNc1nc2c(-c3cccc(C)c3)nnn2c2ccc(Cl)cc12`: the activation was 28.8% (active). Regarding `O=C(CCn1c(=S)[nH]c2cc3c(cc2c1=O)OCO3)NCc1ccc(Cl)cc1`, the activation was 9.29% (inactive). Next, `c1ccc2c(-c3nn4nnnc4c4ccccc34)cccc2c1`: 29.3% (active); `Cc1ccc(-n2c(SCC(=O)NCCC3=CCCCC3)nc3n[nH]c(C)c3c2=N)cc1Cl`: 14.5% (inactive); `Cc1nc(SCC(=O)Nc2cc(C)on2)c2c3c(sc2n1)CCCC3`: 43.7% (active). Next, `CCOC(=O)C1=C(c2ccccc2)O/C(=C(/C(=O)OC)C(F)(F)F)S1`: 0.229% (inactive); `C[n+]1ccc(/C=C/c2c[nH]c3ccccc23)cc1`: 136% (active). For `COC(=O)c1sc(NC(=O)c2ccc(OC)cc2OC)nc1C` the value was 24.1% (active).

On to `CS(=O)(=O)c1ccc2nc(NC(=O)c3ccc(N4CCCC4=O)cc3)sc2c1`, for which the activation is 18.3% (active). `CC(=O)c1ccc(S(=O)(=O)N2CCN(c3nc4c(C)c(C)ccc4cc3C#N)CC2)cc1`: the activation was 181% (active). For `CSc1ccc(-c2c(C#N)c(N)nc3c2c(C)nn3-c2ccccc2)cc1` the value was 7.01% (inactive); for `COc1cc(OC)cc(-c2nc(=S)n3ccsc3n2)c1`, 2.77% (inactive).

Consider `CN1C(=O)c2cccc3c(N)ccc(c23)C1=O`, for which the activation is 225% (active). For `COc1ccc(-n2nc(C(=O)NCC(=O)Nc3cccc(C)n3)c3ccccc3c2=O)cc1` the value was 10.2% (inactive); for `N#Cc1c(-c2ccc(F)cc2)cc(C2CC2)nc1SCC(=O)c1cccs1`, 65.1% (active).

As for `CN1/C(=c2/s/c(=C3/C(=O)N(c4ccccc4)NC3=Nc3ccccc3)n(C)c2=O)C(C)(C)c2ccccc21`, the activation is 29.8% (active). For the compound `Cc1nc2cc(NC(=O)CSc3nc4c(C)cccc4cc3C#N)ccc2s1`, the activation was 85.3% (active). For `COc1cc2c(cc1NC(=O)CN1CCN(S(=O)(=O)c3ccc(F)cc3)CC1)oc1ccccc12` the value was 3.46% (inactive); for `Cn1c(=O)n(C)c2cc(/C=N/NC(=O)c3cccc(Br)c3)ccc21`, 8.29% (inactive); for `CCOc1ccc2cc(C#N)c(SCC(=O)OC)nc2c1`, 90.1% (active).

Take `CCOc1nc(-c2ccc(OC)cc2)ccc1-c1noc(-c2cc(OC)c(OC)c(OC)c2)n1`: the activation was 22.3% (active).

Consider `COC(=O)Cn1c(=NC(=O)c2cc(OC)c(OC)c(OC)c2)sc2cc(OC)ccc21`, for which the activation is 14.3% (inactive). Take `CN1C(=O)c2ccc(C(=O)Nc3ccc(Br)cn3)cc2C1=O`: the activation is 30.1% (active). For `CCCCCCSc1ccc(-c2nc3ccc(Cl)cn3c2NCc2ccccc2)cc1` the value was 12.7% (inactive). Consider `COc1ccc(-n2nc3c(N4CCC(C(=O)NCc5ccccc5)CC4)nnc(C)c3c2C)cc1`, for which the activation was 32.9% (active). In the case of `O=c1cc(N2CCCCC2)c(-c2ccccc2)nn1Cc1cccc(F)c1`, the activation is 8.56% (inactive).

Regarding `Cc1sc2ncnc(N3CCC(C(=O)Nc4nc5ccc(Cl)cc5s4)CC3)c2c1C`, the activation is 51% (active).

In the case of `CC(C)C(C)NC(=O)COc1nc2ccccc2nc1N(C)C1CCCCC1` (stereo unspecified), the activation is 7.89% (inactive). Next, `COCc1cc(C)nc(SCC(=O)Nc2cccc(C)c2)c1C#N`: -4.78% (inactive); `Cc1nc(N2CCN(c3ccccn3)CC2)c2c(C)c(C(=O)Nc3ccc(F)c(Cl)c3)sc2n1`: 17.3% (inactive); `COc1ccc(C2=NN(C(=O)CSc3nc(=O)n4ccc(C)cc4n3)C(c3ccc(C)cc3)C2)cc1` (stereo unspecified): 4.15% (inactive).

`Cc1cc(NC(=O)CSc2nc3cc(Cl)ccc3c(=O)n2Cc2ccco2)no1`: the activation was 16.1% (inactive). On to `Cc1ccc(S(=O)(=O)c2c[nH]c3ccc(Cl)cc3c2=O)cc1`, for which the activation is 137% (active). Next, `Oc1ccc2ccc3cccc[n+]3c2c1`: 41.7% (active).

Turning to `C=CCn1c(=NC(=O)c2cccs2)sc2cc(NC(C)=O)ccc21`, the activation is 33.8% (active). For `Fc1c(F)c(C(F)(F)F)c(F)c(F)c1N1CCN(c2ccc3nnc(C(F)(F)F)n3n2)CC1` the value was 40% (active); for `COc1ccccc1CC1(C)C(=O)Nc2ccc(OC(F)(F)F)cc21` (stereo unspecified), 60.9% (active). Next, `C=C(C)C1CC=C(C)/C(=N\NC(=O)CNc2ccccc2OC)C1` (stereo unspecified): 6.76% (inactive); `CCC(C(=O)NC1CCCC1)N(C(=O)c1snc(C(N)=O)c1N)c1ccc2c(c1)OCCO2` (stereo unspecified): 20.2% (active). For `COc1ccc2[nH]c(C(=O)Nc3ccccc3Cl)cc2c1` the value was 30.5% (active); for `CCOC(=O)c1ccc(NC(=O)c2c(NCc3ccccc3)[nH]c(=O)[nH]c2=O)cc1`, 1.79% (inactive); for `O=C(CCn1c(SCC(=O)c2ccccc2)nc2ccccc2c1=O)NCc1ccc(F)cc1`, 36.3% (active). As for `O=C(COC(=O)c1ccccc1SCC(=O)NC1CCCCC1)NC1CCCCC1`, the activation is 86.9% (active). Take `O=C1Cc2ccccc2Sc2ccc(Cl)cc21`: the activation was 23.2% (active). For `Fc1ccc(CNc2nc3ccccc3n3nnnc23)cc1` the value was 27% (active); for `CN(C)S(=O)(=O)c1ccc(N2CCCC2)c(C(=O)Nc2ccc(Br)cc2F)c1`, 10.4% (inactive). Next, `CCOC(=O)c1ccc(NC(=S)Nc2cc(C)cc(C)n2)cc1`: 4.33% (inactive); `COC(=O)c1cccc(Cn2ccc3ccc(-c4ccc5ccn(C(=O)C6CCCCC6)c5c4)cc32)c1`: 43.5% (active); `COc1nc(-c2ccc(Cl)cc2)ccc1-c1noc(-c2cccs2)n1`: 46.9% (active). For `Cc1cc(/C=C(/C#N)C(=O)Nc2ccc(Cl)cc2)c(C)n1-c1cccnc1` the value was 53.9% (active). Regarding `COc1cccc(-c2ccc(C#N)c(SCC(=O)NCCc3ccc(Cl)cc3)n2)c1`, the activation was 13.2% (inactive). For `COc1ccc(-c2nnc3ccc(SCc4ccccc4)nn23)cc1` the value was 14.9% (active). In the case of `CCOC(=O)c1c(C)oc2cc(Br)c(OCC(N)=O)cc12`, the activation was 40.3% (active).
